POLI inh: qHTS for Inhibitors of Polymerase Iota; Pol iota fluorescent replication assay, 10 min; Potency, µM (titrated, usually from 115 µM), most hits filed as inhibitors; 1% of 390,000 active
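Pol iota at 10 nM preincubated 15 min with compounds at room temperature; reaction started with fluorescent substrate, 50 nM final. Fluorescence read kinetically at 0 and 10 min; buffer-only wells as negative control.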
Pol eta inh-1: qHTS for Inhibitors of Polymerase Eta; DNA polymerase eta (Homo sapiens), Q9Y253; AID 588591, 2011; Potency, µM (doses to about 114 µM), usual class: inhibitors; 1.2% of 390,000 active; recombinant Pol eta, fluorescent DNA replication assay
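Fluorescent replication assay: 50 nM final substrate added after a 15 min room-temperature compound preincubation with 10 nM enzyme. Signal taken at 0 min and again at 10 min.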
WRN helicase inh: qHTS for Inhibitors of WRN Helicase; Bifunctional 3'-5' exonuclease/ATP-dependent helicase WRN (Homo sapiens), Q14191; WRN helicase unwinding, fluorescent forked duplex, kinetic; Potency, µM (highest dose often 114 µM), actives largely listed as inhibitors; 0.46% of 360,000 active; AID 651768, 2012; also: nearly all actives have a fitted effect of over 55% in size
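Screening of the MLSMR collection measured strand separation of a quenched forked DNA duplex (100 nM) by 20 nM WRN with 2 mM ATP, all final. Compounds were preincubated with enzyme 15 min at room temperature.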
PI5P4K alpha inh: qHTS for Inhibitors of phosphatidylinositol 5-phosphate 4-kinase (PI5P4K) | PI5P4Kalpha enzyme, ADP-Glo luminescence, 60 min; hits give low values | max response, % | 1.2% of 330,000 active | AID 652105, 2013; active = max response of -50% or lower; inconclusive = between -30% and -50%; inactive = -30% or higher; also: value at the top dose of about 77 µM
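Luminescence from ADP-Glo served as readout of PI5P4Kalpha activity in a qHTS format. Reaction: enzyme, substrate, compound, ATP at 5 microM final, 60 min at RT.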
Pol kappa inh-1: qHTS for Inhibitors of Polymerase Kappa. DNA polymerase kappa (Homo sapiens), Q9UBT6. purified Pol kappa, fluorescent DNA synthesis assay, 10 min. Potency, µM (doses to about 107 µM), most hits filed as inhibitors. 0.53% of 400,000 active
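10 nM Pol kappa preincubated 15 min at room temperature with compounds, then reaction started with substrate at 50 nM final. Fluorescence read kinetically at 0 and 10 min; buffer-only wells served as negative control.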
POLB inh: qHTS Assay for Inhibitors of DNA Polymerase Beta; Pol beta primer extension/strand displacement, fluorescence kinetic; Potency, µM (highest dose often 114 µM), most hits filed as inhibitors; AID 485314, 2010; 1.3% of 340,000 active
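Preincubation: enzyme (10 nM) with compound, 15 min, RT. Reaction: substrate added to 50 nM final. Reads: 0 and 10 min. Analysis: normalized, Hill fit.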
Pol kappa inh-2: qHTS for Inhibitors of Polymerase Kappa: Confirmatory Assay for Cherry-picked Compounds; shares compounds with Pol eta inh-1; purified Pol-kappa, fluorescent strand-displacement substrate; Potency, µM, usual class: inhibitors; 76% of 920 active
Pol eta inh-2: qHTS for Inhibitors of Polymerase Eta: Confirmatory Assay for Cherry-picked Compounds; Pol eta primer extension, TAMRA/BHQ fluorescence, 10 min; shares compounds with Pol eta inh-1; 64% of 2,600 active; Potency, µM, most hits filed as inhibitors
Numbers stand for hits; – = inactive; ? = inconclusive; · = no result given; [ ] = another dose, or the depositor's remark. In the library only some 2.8% were active in any assay of this set; here they are far more common. Unless noted, calls follow the shape of the dose curve; as a rule, active = well fitted curve in the direction sought with a large enough effect; inconclusive = small, poorly fitted or top-dose-only effect, or another doubt; inactive = no such curve, though single readings can be large; an effect the other way counts as inactive or inconclusive.

SMILES	POLI inh	Pol eta inh-1	WRN helicase inh	PI5P4K alpha inh	Pol kappa inh-1	POLB inh	Pol kappa inh-2	Pol eta inh-2
CCOc1ccc(CCNC(=O)c2cc3c(=O)oc4ccc(C)cc4c3s2)cc1OCC	–	–	·	·	–	–	·	·
O=C(COc1ccccc1)N/N=C/c1sc(=O)n(Cc2cccc(C(=O)O)c2)c1Cl	?	22µM	–[11.6 µM]	?	–	–	·	34
O=C(O)c1cc(-c2ccco2)nc2cc3ccccc3cc12	?	20µM	?	?	79µM	11µM	·	76
Cc1c(Cl)c(C(F)F)nn1CC(=O)NC1C(=O)N2C(C(=O)O)=C(CSc3nnnn3C)CSC12 (stereo unspecified)	?	20µM	–[11.6 µM]	–	?	22µM	·	76
CSc1ccccc1NC(=O)c1cc2ncc(Br)cn2n1	–	45µM	–	?	?	?	·	?
COC(=O)c1ccc([C@H]2Nc3ccc(S(=O)(=O)Nc4ccc(F)cc4)cc3[C@H]3C=CC[C@H]32)cc1	–	–	·	·	–	–	·	·
O=[N+]([O-])c1ccccc1S(=O)(=O)N1CCN(S(=O)(=O)c2ccc3c(c2)OCCO3)CC1	–	–	·	·	–	·	·	·
COc1cc(Cl)cc(C2NC(=O)NC(C)=C2C(C)=O)c1OCC(=O)O (stereo unspecified)	?	25µM	–	·	?	16µM	·	?
CCCCN(C(=O)C1CCCC1)C1CCS(=O)(=O)C1 (stereo unspecified)	–	–	–	–	–	·	·	·
O=C1/C(=C\c2ccccn2)SC(=S)N1c1ccc(S(=O)(=O)Nc2nccs2)cc1	?	18µM	?	-71	?	?	·	85
COc1ccccc1/C=C1/C(=O)N(c2ccccc2)N=C1C	?	–	–	–	–	–	·	·
COc1ccccc1OCC(=O)Nc1ccc(C(=O)Nc2ccccc2C(=O)O)cc1	·	–	–	?	·	·	·	·
O=C(O)c1cccc(N2C(=O)CCC2=O)c1	·	·	·	·	·	–	·	·
Oc1ccc(NCc2ccccc2OCc2ccc(Cl)cc2)cc1	?	–	·	·	?	?	·	?
Cc1ccc(C2C3=C(CC(C)(C)CC3=O)Nc3onc(C)c32)cc1 (stereo unspecified)	–	–	–	–	–	–	·	·
CC(c1ncncc1F)[C@](O)(Cn1cncn1)c1ccc(F)cc1F (stereo partly specified)	·	·	·	·	–	·	·	·
CCCCC1=CC2=CC(=O)C(C)(OC(=O)CC)C(=O)C2=CO1 (stereo unspecified)	50.1µM	50.1µM	–	-65.0	?	·	·	?
CCCOc1cc2c(C#N)c(N3CCCC3)nc(N)c2c(N)n1	?	44.7µM	–	–	–	·	·	?
CSc1ccc(CCNc2ncnc3onc(-c4ccc(Cl)cc4)c23)cc1	–	–	·	·	–	–	·	·
O=S(=O)(NCc1ccccc1)c1ccc(Cl)cc1	–	–	–	–	–	–	·	·
O=C(O)c1cc2cc(S(=O)(=O)O)ccc2cc1O	–	–	–	?	–	·	·	·
CC(=O)n1cc(N(C(=O)CCl)c2ccc(Cl)cc2)c2ccccc21	?	28µM	–	–	–	–	·	?
O=C(CSc1nc2ccc(S(=O)(=O)N3CCOCC3)cc2[nH]1)N1CCOCC1	–	–	–	–	–	–	30	?
Cc1nc2ccc3nc(NC(=O)c4ccco4)sc3c2s1	?	?	?	–	?	·	·	?

Assay outcomes (PubChem)
